According to PubChem BioAssay AID1159580 (chemical genetic matrix, 2015):
About 2,000 (36%) of roughly 5,500 compounds were called active. Another 18% or so got no clear call; they are omitted. No stated cut-off is given here; in the data, active means normalized growth mostly below about 0.91 (no sharp cut-off); inconclusive means no clear call, values can overlap the other calls; inactive means mostly above about 0.92. This is one part of the list.

Experiment: chemical genetic growth profiling, strain panel (AID 1159580);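 further: tested at 20 µM; growth read once vehicle control cultures reached saturation at 30 °C; 1 = growth at the plate median or of vehicle wells; lower values mean less growth of the strain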
Conditions: growth OD

Measured: normalized growth

CC12CCC(CC1)C(C)(C)O2
inactive: S. cerevisiae deletion strains, locus YJL187C, strain SWE1 (second series), active compounds read low 1 | S. cerevisiae deletion strains, locus YJL187C, strain SWE1, active compounds read low 0.989 | S. cerevisiae deletion strains, locus YJR043C, strain POL32, active compounds read low 0.989 | S. cerevisiae deletion strains, locus YJR066W, strain TOR1, active compounds read low 0.94 | S. cerevisiae deletion strains, locus YKL009W, strain mrt4, active compounds read low 1.03 | S. cerevisiae deletion strains, locus YKL068W, active compounds read low 1.01 | S. cerevisiae deletion strains, locus YKL085W, strain MDH1 (second series), active compounds read low 1.01 | S. cerevisiae deletion strains, locus YKL085W, strain MDH1, active compounds read low 1.01 | S. cerevisiae deletion strains, locus YKL160W, strain elf1, active compounds read low 1 | S. cerevisiae deletion strains, locus YKR001C, strain vps1, active compounds read low 1.01 | S. cerevisiae deletion strains, locus YKR026C, strain gcn3, active compounds read low 0.977 | S. cerevisiae deletion strains, locus YKR091W, strain srl3, active compounds read low 0.993 | S. cerevisiae deletion strains, locus YLL001W, strain dnm1, active compounds read low 0.985 | S. cerevisiae deletion strains, locus YLL026W, active compounds read low 0.977 | S. cerevisiae deletion strains, locus YLL041C, strain sdh2, active compounds read low 0.974 | S. cerevisiae deletion strains, locus YLR027C, strain aat2, active compounds read low 0.97 | S. cerevisiae deletion strains, locus YLR039C, strain RIC1, active compounds read low 1.01 | S. cerevisiae deletion strains, locus YLR058C, strain SHM2, active compounds read low 1.01 | S. cerevisiae deletion strains, locus YLR102C, strain apc9, active compounds read low 1.01 | S. cerevisiae deletion strains, locus YLR113W, strain HOG1, active compounds read low 0.994 | S. cerevisiae deletion strains, locus YLR221C, strain rsa3, active compounds read low 0.98 | S. cerevisiae deletion strains, locus YLR258W, strain gsy2, active compounds read low 0.976 | S. cerevisiae deletion strains, locus YLR262C, strain YPT6 (second series), active compounds read low 1.03 | S. cerevisiae deletion strains, locus YLR262C, strain YPT6, active compounds read low 1 | S. cerevisiae deletion strains, locus YLR268W, strain sec22, active compounds read low 0.994 | S. cerevisiae deletion strains, locus YLR320W, strain mms22, active compounds read low 0.994 | S. cerevisiae deletion strains, locus YLR330W, strain CHS5, active compounds read low 1.01 | S. cerevisiae deletion strains, locus YLR342W, strain FKS1 (second series), active compounds read low 1.04 | S. cerevisiae deletion strains, locus YLR342W, strain FKS1, active compounds read low 0.974 | S. cerevisiae deletion strains, locus YLR357W, strain rsc2, active compounds read low 0.932 | S. cerevisiae deletion strains, locus YLR370C, strain arc18, active compounds read low 0.972 | S. cerevisiae deletion strains, locus YLR371W, strain rom2, active compounds read low 1.02 | S. cerevisiae deletion strains, locus YLR384C, strain iki3, active compounds read low 0.974 | S. cerevisiae deletion strains, locus YLR418C, strain cdc73, active compounds read low 1.05 | S. cerevisiae deletion strains, locus YML016C, strain PPZ1, active compounds read low 1.01 | S. cerevisiae deletion strains, locus YML032C, strain rad52, active compounds read low 1.02 | S. cerevisiae deletion strains, locus YML120C, strain ndi1, active compounds read low 0.988 | S. cerevisiae deletion strains, locus YML124C, strain tub3, active compounds read low 1.02 | S. cerevisiae deletion strains, locus YMR058W, strain fet3, active compounds read low 0.98 | S. cerevisiae deletion strains, locus YMR078C, strain ctf18, active compounds read low 1.01 | S. cerevisiae deletion strains, locus YMR125W, strain sto1, active compounds read low 0.977 | S. cerevisiae deletion strains, locus YMR129W, active compounds read low 0.992 | S. cerevisiae deletion strains, locus YMR205C, strain PFK2, active compounds read low 0.99 | S. cerevisiae deletion strains, locus YMR223W, strain ubp8, active compounds read low 1.03 | S. cerevisiae deletion strains, locus YMR231W, strain pep5, active compounds read low 0.957 | S. cerevisiae deletion strains, locus YMR307W, strain GAS1, active compounds read low 0.998 | S. cerevisiae deletion strains, locus YNL067W, strain RPL9B, active compounds read low 1 | S. cerevisiae deletion strains, locus YNL071W, strain lat1, active compounds read low 0.984 | S. cerevisiae deletion strains, locus YNL183C, strain NPR1, active compounds read low 0.907 | S. cerevisiae deletion strains, locus YNL209W, strain ssb2, active compounds read low 0.98 | S. cerevisiae deletion strains, locus YNL233W, strain BNI4, active compounds read low 1.01 | S. cerevisiae deletion strains, locus YNL248C, strain rpa49, active compounds read low 0.978 | S. cerevisiae deletion strains, locus YNL250W, strain rad50, active compounds read low 0.99 | S. cerevisiae deletion strains, locus YNL271C, strain bni1, active compounds read low 1.01 | S. cerevisiae deletion strains, locus YNL298W, strain CLA4, active compounds read low 1.02 | S. cerevisiae deletion strains, locus YNL307C, strain MCK1, active compounds read low 1.01 | S. cerevisiae deletion strains, locus YNL322C, strain KRE1 (second series), active compounds read low 0.967 | S. cerevisiae deletion strains, locus YNR049C, strain mso1, active compounds read low 0.983 | S. cerevisiae deletion strains, locus YNR052C, strain pop2, active compounds read low 1.01 | S. cerevisiae deletion strains, locus YOL012C, strain htz1 0.871 | S. cerevisiae deletion strains, locus YOL147C, strain pex11, active compounds read low 1.01 | S. cerevisiae deletion strains, locus YOR001W, strain rrp6, active compounds read low 0.98 | S. cerevisiae deletion strains, locus YOR061W, strain CKA2, active compounds read low 1.01 | S. cerevisiae deletion strains, locus YOR069W, strain VPS5, active compounds read low 1 | S. cerevisiae deletion strains, locus YOR070C, strain gyp1, active compounds read low 0.971 | S. cerevisiae deletion strains, locus YOR080W, strain dia2, active compounds read low 0.975 | S. cerevisiae deletion strains, locus YOR083W, strain WHI5, active compounds read low 0.992 | S. cerevisiae deletion strains, locus YOR106W, strain vam3, active compounds read low 0.954 | S. cerevisiae deletion strains, locus YOR136W, strain idh2, active compounds read low 1 | S. cerevisiae deletion strains, locus YOR144C, strain elg1, active compounds read low 1.01 | S. cerevisiae deletion strains, locus YOR184W, strain ser1, active compounds read low 1 | S. cerevisiae deletion strains, locus YOR231W, strain MKK1, active compounds read low 1.01 | S. cerevisiae deletion strains, locus YOR265W, strain rbl2, active compounds read low 0.999 | S. cerevisiae deletion strains, locus YOR270C, strain vph1, active compounds read low 1.02 | S. cerevisiae deletion strains, locus YOR290C, strain snf2, active compounds read low 0.979 | S. cerevisiae deletion strains, locus YOR316C, strain cot1, active compounds read low 1.02 | S. cerevisiae deletion strains, locus YPL051W, strain arl3, active compounds read low 0.973 | S. cerevisiae deletion strains, locus YPL055C, strain LGE1, active compounds read low 1.02 | S. cerevisiae deletion strains, locus YPL078C, strain atp4, active compounds read low 0.995 | S. cerevisiae deletion strains, locus YPL106C, strain sse1, active compounds read low 0.978 | S. cerevisiae deletion strains, locus YPL240C, strain hsp82, active compounds read low 0.968 | S. cerevisiae deletion strains, locus YPL256C, strain CLN2, active compounds read low 0.977 | S. cerevisiae deletion strains, locus YPR119W, strain clb2, active compounds read low 1.02 | S. cerevisiae deletion strains, locus YPR141C, strain kar3, active compounds read low 1.03 | S. cerevisiae deletion strains, locus YPR163C, strain tif3, active compounds read low 1.02 | S. cerevisiae deletion strains, locus YPR167C, strain met16, active compounds read low 1.02 | S. cerevisiae deletion strains, strain wtn01, active compounds read low 1.03 | S. cerevisiae strains, strain wild type, active compounds read low 1.01
